Assay [1] can be described thus: qHTS assay to identify small molecule antagonists of the glucocorticoid receptor (GR) signaling pathway - cell viability counter screen (AID 720693). Also: nearly all actives have a fitted effect of over 55% in size.
Assay [2] in a line: qHTS assay for identifying genotoxic compounds that show differential cytotoxicity against isogenic chicken DT40 cell lines with known DNA damage response pathways - wild type cell line (AID 743012). Also: nearly all actives have a fitted effect of over 60% in size. Also: potency is read from the fitted curve at half-maximal effect. Put shortly:
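Viability by ATP luminescence (CellTiter-Glo, 30 min RT) after 40 h compound treatment at 37 C/5% CO2, using 300 parental DNA repair-proficient DT40 cells per well.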

The nature of assay [3]: qHTS assay to identify small molecule antagonists of the androgen receptor (AR) signaling pathway - cell viability counter screen (AID 743033; also: nearly all actives have a fitted effect of over 45% in size).
The nature of assay [4]: qHTS assay to identify small molecule antagonists of the androgen receptor (AR) signaling pathway using the MDA cell line - cell viability counter screen (AID 743041; also: nearly all actives have a fitted effect of over 45% in size). Put shortly: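 In this qHTS counter assay, fluorescence intensity after CellTiter-Fluor addition indicated viability of MDA-kb2 AR-luc cells given compounds and R1881 for 16 h at 37C.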
The nature of assay [5]: qHTS assay to identify small molecule antagonists of the thyroid receptor (TR) signaling pathway (AID 743065). Also: nearly all actives have a fitted effect of over 55% in size. Also: potency is read from the fitted curve at half-maximal effect. Put shortly: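 GH3.TRE-Luc rat pituitary cells carrying two TR response elements driving luciferase were plated for 4 h, given compound plus 1 nM T3 (final), and incubated 23.5 h at 37 C. ONE-Glo luminescence measured reporter inhibition; CellTiter-Fluor fluorescence tracked cytotoxicity.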

Assay [6] has as its system thyroid hormone receptor (rat, GH3 cells). In words: qHTS assay to identify small molecule agonists of the thyroid receptor (TR) signaling pathway (AID 743066; calls by dose curve).
Assay [7] has as its target Estrogen receptor (Homo sapiens) (UniProt P03372). In words: qHTS assay to identify small molecule antagonists of the estrogen receptor alpha (ER-alpha) signaling pathway (AID 743069; active = well fitted curve in the direction sought with a large enough effect in the signal ratio in the repeat runs, not every such curve was filed as active; the % refers to the signal ratio). Put shortly: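 A 17beta-estradiol challenge was applied right after compound transfer to ER-alpha-UAS-bla HEK293 cells previously kept in charcoal-stripped serum. Plates stood 18 hr at 37C and 5% CO2; fluorescence was read following 2 hr FRET substrate loading at room temperature.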

Assay [8] can be described thus: qHTS assay to identify small molecule antagonists of the estrogen receptor alpha (ER-alpha) signaling pathway - cell viability counter screen (AID 743074; calls by dose curve;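 also: HEK293 cells carrying ER-alpha-UAS-bla reporter stimulated with 17beta-estradiol; nearly all actives have a fitted effect of over 45% in size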).
In assay [9] the target is Estrogen receptor (Homo sapiens) (UniProt P03372). In words: qHTS assay to identify small molecule agonists of the estrogen receptor alpha (ER-alpha) signaling pathway (AID 743075; calls by dose curve;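 also: HEK293 GripTite cells with ER-alpha and UAS-driven beta-lactamase reporter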).
Chain of Estrogen receptor (Homo sapiens) (P03372 whole entry, looked up): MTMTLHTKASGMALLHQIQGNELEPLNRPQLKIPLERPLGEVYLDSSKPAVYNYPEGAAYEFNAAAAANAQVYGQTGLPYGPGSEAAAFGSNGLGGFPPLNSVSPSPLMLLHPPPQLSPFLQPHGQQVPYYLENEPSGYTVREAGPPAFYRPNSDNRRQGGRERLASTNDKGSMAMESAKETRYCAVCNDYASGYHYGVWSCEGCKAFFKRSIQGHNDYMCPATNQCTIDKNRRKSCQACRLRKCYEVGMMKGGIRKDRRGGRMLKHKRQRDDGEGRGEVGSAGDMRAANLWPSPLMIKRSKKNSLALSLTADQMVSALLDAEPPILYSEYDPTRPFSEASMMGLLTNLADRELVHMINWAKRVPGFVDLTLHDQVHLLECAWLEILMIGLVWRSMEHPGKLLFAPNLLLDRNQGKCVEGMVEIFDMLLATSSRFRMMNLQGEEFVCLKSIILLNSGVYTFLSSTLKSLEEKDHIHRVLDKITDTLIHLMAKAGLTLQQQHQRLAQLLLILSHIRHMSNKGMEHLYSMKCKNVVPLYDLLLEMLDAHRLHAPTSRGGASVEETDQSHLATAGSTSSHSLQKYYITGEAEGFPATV
The target is the same in assay [10]. In words: qHTS assay to identify small molecule agonists of the estrogen receptor alpha (ER-alpha) signaling pathway using the BG1 cell line (AID 743079). Also: nearly all actives have a fitted effect of over 20% in size.
Assay [11] can be described thus: qHTS assay to identify small molecule antagonists of the estrogen receptor alpha (ER-alpha) signaling pathway using the BG1 cell line (AID 743080; calls by dose curve;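 also: BG1 cells stimulated with 17beta-estradiol alongside compound; series mostly up to about 70 µM; nearly all actives have a fitted effect of over 25% in size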). Put shortly:
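Luminescence from a 4×ERE-luciferase reporter in BG1-Luc-4E2 cells served as read-out. Cells, pre-cultured 5 days in stripped-serum phenol-red-free medium, were exposed to compound with 17beta-estradiol co-stimulation for 21.5 h at 37 C.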

Assay [12] is described as follows: qHTS assay to identify small molecule antagonists of the estrogen receptor alpha (ER-alpha) signaling pathway using the BG1 cell line - cell viability counter screen (AID 743081).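 Also: compound given together with 17beta-estradiol as the ER stimulus; series mostly up to about 70 µM; nearly all actives have a fitted effect of over 45% in size.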
A further assay addresses Aromatase (Homo sapiens) (UniProt P11511). In words: qHTS assay to identify aromatase inhibitors (AID 743083). Also: series mostly up to about 70 µM; nearly all actives have a fitted effect of over 55% in size.
Assay [13] is described as follows: qHTS assay for identifying genotoxic compounds that show differential cytotoxicity against isogenic chicken DT40 cell lines with known DNA damage response pathways - Rev3 mutant cell line (AID 743014). Also: nearly all actives have a fitted effect of over 55% in size. Also: potency is read from the fitted curve at half-maximal effect.
Assay [14] can be described thus: qHTS assay for identifying genotoxic compounds that show differential cytotoxicity against isogenic chicken DT40 cell lines with known DNA damage response pathways - Rad54/Ku70 mutant cell line (AID 743015). Also: nearly all actives have a fitted effect of over 60% in size. Also: potency is read from the fitted curve at half-maximal effect.
Assay [15] addresses Androgen receptor (Homo sapiens) (UniProt P10275). In words: qHTS assay to identify small molecule antagonists of the androgen receptor (AR) signaling pathway (AID 743035; active = well fitted inhibition curve with a large enough effect in the signal ratio in the repeat runs, not every such curve was filed as active; the % refers to the signal ratio; also: potency is read from the fitted curve at half-maximal effect). Put shortly:
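Antagonist mode: AR-bla HEK293 cells co-treated with test compounds and agonist R1881 for 16 h at 37C, 5% CO2. Beta-lactamase activity read as FRET fluorescence after 2 h room-temperature substrate loading.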

Assay [16] has the same target. In words: qHTS assay to identify small molecule agonists of the androgen receptor (AR) signaling pathway (AID 743036; active = well fitted activation curve with a large enough effect in the signal ratio in the repeat runs, with a control signal flat, not every such curve was filed as active; the % refers to the signal ratio). Put shortly:
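In this Tox21 qHTS, 2,000 HEK293 AR-bla cells per well were incubated with compounds for 16 h at 37C and 5% CO2. Fluorescence intensity was recorded 2 h after adding LiveBLAzer B/G FRET substrate at room temperature.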

Assay [17] shares this target. In words: qHTS assay to identify small molecule agonists of the androgen receptor (AR) signaling pathway using the MDA cell line (AID 743040; also: nearly all actives have a fitted effect of over 20% in size). Put shortly: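 Cell-based luciferase reporter: MDA-kb2, MMTV promoter (AR + GR response elements). 16 h compound exposure at 37C; ONE-Glo, 30 min RT, luminescence.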
Assay [18] shares this target. In words: qHTS assay to identify small molecule antagonists of the androgen receptor (AR) signaling pathway using the MDA cell line (AID 743042; also: nearly all actives have a fitted effect of over 55% in size). Put shortly:
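MDA-kb2 cells (human breast carcinoma, stably carrying an MMTV-luciferase reporter responsive to AR and GR) were plated at 3,000 cells/well and preincubated 5 hr at 37C, then given compound plus R1881 agonist for 16 h. ONE-Glo luminescence was read.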

Assay [19] is described as follows: qHTS assay to identify small molecule antagonists of the thyroid receptor (TR) signaling pathway - cell viability counter screen (AID 743064). Also: nearly all actives have a fitted effect of over 50% in size. Also: potency is read from the fitted curve at half-maximal effect. Put shortly: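 Counter screen for cytotoxicity: compound plus T3 (1 nM final) on GH3.TRE-Luc cells, 23.5 h at 37 °C, then fluorescence viability readout with CellTiter-Fluor.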

A number with no mark means an inactive call. Results filed as inconclusive are left out. Calls of active or inactive are those of the source. Unless noted, calls follow the shape of the dose curve; as a rule, active = well fitted curve in the direction sought with a large enough effect in the repeat runs; inconclusive = weak or mixed curves; inactive = no such curve, though single readings can be large; an effect the other way counts as inactive or inconclusive.

Chain of Androgen receptor (Homo sapiens) (P10275 whole entry, looked up): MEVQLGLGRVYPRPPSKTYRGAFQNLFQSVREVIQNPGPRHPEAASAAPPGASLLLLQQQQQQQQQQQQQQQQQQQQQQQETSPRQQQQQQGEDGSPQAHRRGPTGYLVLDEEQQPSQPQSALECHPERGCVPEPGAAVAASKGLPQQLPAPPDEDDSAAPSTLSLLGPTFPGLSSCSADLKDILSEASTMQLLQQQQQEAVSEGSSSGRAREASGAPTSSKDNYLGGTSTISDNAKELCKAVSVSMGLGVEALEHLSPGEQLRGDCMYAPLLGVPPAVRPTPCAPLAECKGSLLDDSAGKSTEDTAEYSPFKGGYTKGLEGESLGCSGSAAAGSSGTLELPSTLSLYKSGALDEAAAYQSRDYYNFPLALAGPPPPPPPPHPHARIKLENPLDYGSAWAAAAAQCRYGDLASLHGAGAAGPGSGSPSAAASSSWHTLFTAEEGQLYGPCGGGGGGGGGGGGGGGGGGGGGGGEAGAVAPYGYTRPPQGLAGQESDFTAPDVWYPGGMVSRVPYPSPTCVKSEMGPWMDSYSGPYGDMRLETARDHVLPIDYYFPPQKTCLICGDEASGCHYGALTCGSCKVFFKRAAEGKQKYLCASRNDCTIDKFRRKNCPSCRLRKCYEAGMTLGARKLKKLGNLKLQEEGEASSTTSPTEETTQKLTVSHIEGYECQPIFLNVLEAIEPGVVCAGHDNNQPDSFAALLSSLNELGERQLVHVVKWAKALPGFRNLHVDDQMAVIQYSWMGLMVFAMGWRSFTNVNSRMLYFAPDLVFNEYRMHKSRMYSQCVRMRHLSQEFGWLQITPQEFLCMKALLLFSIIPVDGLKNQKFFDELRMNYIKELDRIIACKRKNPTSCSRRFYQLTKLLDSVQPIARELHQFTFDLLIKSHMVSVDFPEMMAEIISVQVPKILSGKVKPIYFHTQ
Chain of Aromatase (Homo sapiens) (P11511 whole entry, looked up): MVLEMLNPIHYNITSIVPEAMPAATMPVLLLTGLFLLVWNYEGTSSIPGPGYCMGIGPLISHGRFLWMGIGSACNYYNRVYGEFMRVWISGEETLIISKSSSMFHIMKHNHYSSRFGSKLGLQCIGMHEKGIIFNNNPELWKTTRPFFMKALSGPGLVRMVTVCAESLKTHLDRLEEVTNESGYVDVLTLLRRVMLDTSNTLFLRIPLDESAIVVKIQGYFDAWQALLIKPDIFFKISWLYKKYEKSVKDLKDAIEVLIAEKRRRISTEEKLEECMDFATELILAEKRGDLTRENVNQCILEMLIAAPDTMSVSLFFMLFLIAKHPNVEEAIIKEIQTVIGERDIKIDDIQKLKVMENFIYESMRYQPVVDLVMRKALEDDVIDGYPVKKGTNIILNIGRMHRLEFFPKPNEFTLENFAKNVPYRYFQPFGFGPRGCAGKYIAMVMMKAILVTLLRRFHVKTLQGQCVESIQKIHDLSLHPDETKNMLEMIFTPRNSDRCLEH

Regarding `CNC(=O)C(c1ccccc1)c1ccccc1`, the Potency entry in [1], in [5], in [6], in [7], in assay [8] and in assay [9] was “inactive” in each case. Moreover, the Potency result in [10] is “inactive”. Further, in [2], the Potency is 61.1 µM (active). The compound was classed as inactive (in assay [3]; in assay [4]; in [11]; in assay [12]; with Aromatase (Homo sapiens)).
As for `O=S(=O)(O)SSS(=O)(=O)O`, the Potency entry in assay [1], in [13], in assay [14], in assay [15], in assay [19] and in assay [5] was “inactive” each time. The Potency result in [6] and in [8] was “inactive” in each case. For the same compound, the compound was classed as inactive (in assay [3]; in [16]; in [17]; in [18]; in assay [12]; with Aromatase (Homo sapiens)).
For the compound `NS(=O)(=O)c1cc2c(cc1Cl)NC(C(Cl)Cl)NS2(=O)=O` (centres undefined), the Potency entry in [1], in assay [2], in assay [14], in [19], in [5] and in assay [6] was “inactive” throughout. For the same compound, the Potency entry in assay [8] was “inactive”. For the same compound, the compound was classed as inactive (in [12]; with Aromatase (Homo sapiens)).
With `FC(F)(F)/C(=N\OCC1OCCO1)c1ccc(Cl)cc1`, the Potency result in assay [1], in assay [2], in [14], in assay [19], in assay [5] and in assay [6] was “inactive” throughout. Besides, the Potency entry in assay [7], in assay [8], in [9] and in [10] was “inactive” in each case. Moreover, the outcome (in assay [3]; in assay [11]; in assay [12]; with Aromatase (Homo sapiens)) was inactive.
Take `CC1(N)CCC(C(C)(C)N)CC1` (centres undefined): the Potency entry in assay [1], in assay [2], in assay [13], in [5], in assay [6] and in assay [8] was “inactive” each time. Besides, the compound was called inactive (in assay [3]; in assay [4]; in assay [12]; with Aromatase (Homo sapiens)).
Turning to `CC(C)CCCCCCOC(=O)C1CCCCC1C(=O)OCCCCCCC(C)C` (centres undefined), the Potency result in [1], in assay [2], in assay [14], in [19], in assay [5] and in assay [6] was “inactive” each time. For the same compound, the Potency result in [8], in assay [9] and in [10] was “inactive” throughout. Further, the result (in [3]; in assay [11]; in assay [12]; in the assay with Aromatase (Homo sapiens)) was inactive.
In the case of `Cc1ccccc1N1CCN(CCc2nnc3n2CCCC3)CC1`, the Potency entry in assay [1], in assay [2], in assay [13], in assay [19], in assay [5] and in assay [6] was “inactive” in each case. Further, in [8], the Potency result is “inactive”. The compound was classed as inactive (in assay [3]; in assay [12]; with Aromatase (Homo sapiens)).
Turning to `CCC(=O)OCCC(C)CCC=C(C)C` (centres undefined), the Potency entry in assay [1], in [2], in assay [19], in assay [5], in assay [6] and in [8] was “inactive” in each case. The result (in assay [3]; in assay [4]; in assay [12]; with Aromatase (Homo sapiens)) was inactive.
Regarding `O=C1OC(=O)c2cc(Oc3ccc4c(c3)C(=O)OC4=O)ccc21`, the Potency entry in assay [1], in [13], in [14], in assay [15], in assay [5] and in assay [6] was “inactive” throughout. For the same compound, the Potency result in [7], in assay [8], in assay [9] and in assay [10] was “inactive” throughout. In addition, the outcome in [3], in assay [16], in assay [17], in assay [18], in assay [11] and in [12] was inactive. Further, the call with Aromatase (Homo sapiens) was inactive.
Consider `C[Si]1(C)N[Si](C)(C)N[Si](C)(C)N1`, for which the Potency entry in assay [1], in assay [2], in assay [14], in assay [19], in assay [5] and in assay [6] was “inactive” throughout. Besides, the Potency result in assay [7], in [8], in assay [9] and in assay [10] was “inactive” throughout. Moreover, the call (in [3]; in assay [4]; in [11]; in [12]; in the assay with Aromatase (Homo sapiens)) was inactive.
For the compound `CCCOC(=O)CCCCC(=O)OCCC`, the Potency result in assay [1], in [2], in assay [19], in assay [5], in [6] and in assay [7] was “inactive” each time. Also, the Potency result in assay [8], in [9] and in assay [10] was “inactive” throughout. For the same compound, the outcome (in [3]; in assay [4]; in [11]; with Aromatase (Homo sapiens)) was inactive.
Consider `O=C(CN1CCN(Cc2ccc3c(c2)OCO3)CC1)N1c2ccccc2Sc2ccccc21`, for which the Potency result in [1] and in assay [8] was “inactive” throughout. Also, the Potency in [2] is 13.3 µM (active); in [14], 26.6 µM (active); in [15], 26.8 µM (active); in [19], 29.8 µM (active); in assay [5], 26.6 µM (active). The compound was classed as inactive (in [16]; in assay [17]; in assay [18]; in assay [12]; with Aromatase (Homo sapiens)).
As to `N#CCCOCCOCCC#N`, the Potency entry in assay [1], in assay [2], in assay [19], in [5], in [6] and in [7] was “inactive” each time. Moreover, the Potency result in assay [8], in assay [9] and in assay [10] was “inactive” each time. Besides, the Potency in assay [13] was 61.1 µM (active). Moreover, the outcome (in assay [3]; in [11]; in assay [12]; in the assay with Aromatase (Homo sapiens)) was inactive.
Regarding `O=C1CC[C@H](C(=O)N2CCCCC2)N1`, the Potency entry in [1], in assay [2], in assay [13], in [9] and in [10] was “inactive” throughout. The call (in assay [3]; in assay [4]; in assay [11]; in the assay with Aromatase (Homo sapiens)) was inactive.
As to `CCCCC/C=C/CC(=O)OC`, the Potency entry in assay [1], in [2], in [5] and in assay [8] was “inactive” in each case. Also, the outcome (in assay [3]; in assay [12]; with Aromatase (Homo sapiens)) was inactive.
Regarding `COc1ccc(OC)c(NC(=O)CC(C)=O)c1`, the Potency result in assay [1], in assay [2], in [14], in assay [19], in assay [5] and in assay [6] was “inactive” each time. Besides, the Potency entry in assay [8] is “inactive”. For the same compound, the outcome in assay [3], in assay [4] and in assay [12] was inactive.
On to `Cc1cccc(C(=O)O)c1[N+](=O)[O-]`, for which the Potency result in assay [1], in assay [2], in assay [13], in assay [19], in [5] and in assay [6] was “inactive” each time. In addition, the Potency result in assay [7], in [8], in assay [9] and in assay [10] was “inactive” each time. Besides, the call (in assay [3]; in assay [11]; in assay [12]; with Aromatase (Homo sapiens)) was inactive.
Consider `CC(=O)Nc1ncc([N+](=O)[O-])s1`, for which the Potency result in assay [1], in [2], in assay [13], in assay [5], in assay [6] and in assay [7] was “inactive” each time. In addition, the Potency entry in assay [8], in assay [9] and in [10] was “inactive” in each case. For the same compound, the call (in assay [3]; in assay [4]; in assay [11]; in assay [12]; in the assay with Aromatase (Homo sapiens)) was inactive.
For `Cc1nc(C)nc(N2C[C@@H](C)N(c3ccnc([C@@H](C)O)n3)[C@@H](C)C2)n1`, the Potency result in assay [1], in assay [2], in assay [5], in [6], in assay [7] and in assay [8] was “inactive” throughout. For the same compound, the Potency result in [9] and in assay [10] was “inactive” in each case. Besides, the compound was called inactive (in assay [3]; in assay [4]; in assay [11]; in assay [12]; in the assay with Aromatase (Homo sapiens)).
Consider `CCCCCCCCCCCCCC(=O)OC`, for which the Potency entry in assay [1], in assay [2], in assay [15], in [19], in [5] and in assay [6] was “inactive” throughout. Also, the Potency result in [7], in assay [8], in assay [9] and in assay [10] was “inactive” each time. Further, the call in assay [3], in [16], in assay [17], in assay [4], in assay [18] and in [11] was inactive. Further, the compound was classed as inactive (in assay [12]; with Aromatase (Homo sapiens)).

The values are drawn from PubChem BioAssay (Tox21).
